An excerpt weighted towards active compounds, which were near 4.3% of everything screened.
HSF1 inh = HSF1 inhibition | NIH3T3-HGL HSE-luciferase, MG132-induced, luminescence 8 h; active compounds read low | actives 0.77% (n = 300,000) | AID 2098 | activity change, negative = inhibition, % at 7.5 µM (by protocol);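 active = more than half of replicate wells show activity change below -50%, luminescence cut by over half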;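 also: luciferase reports HSF-1 transcriptional activity via heat shock element; 0% = median of DMSO wells and -100% = zero luminescence signal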
esBAF inh = inhibitors of esBAF chromatin remodeling in mouse ES cells | Bmi1-luciferase knock-in reporter, 24 h; 100% = twice the neutral-well signal | reporter increase, % at 12.5 µM | actives 2% (n = 350,000) | AID 602393; in the data active = activation above about 40%;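 also: 0% = median of the plate's neutral control wells and 100% = double that signal; a rise in the Bmi1 reporter signal indicates esBAF inhibition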
Wnt bcat act = activators of Wnt/beta-catenin signaling | activation, % at 9.35 µM | AID 743398 | Wnt/beta-catenin reporter cell assay, activator, plate reader | actives 1.2% (n = 300,000); in the data active = activation above about 30%, passing the limit was not always enough;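 also: 0% = neutral control wells and 100% = positive control wells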
MITF TRPM1 HTS = increases MITF-driven TRPM1 promoter luciferase signal. SK-MEL-5 TRPM1-promoter luciferase, 24 h; % of positive control, neutral wells = 0. actives 0.75% (n = 300,000). AID 588334. activation, % at 12.5 µM;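 active = mean activation of at least 80% with every replicate also reaching 80%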;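 also: 0% = neutral control wells and 100% = parthenolide positive control wells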
SMARCA2 act = activators of SMARCA2 function; MG213 cells, MMTV-luciferase reporter, dexamethasone, overnight; activation, % at 9.1 µM; actives 1% (n = 370,000); in the data active = activation above about 7.8%;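 also: 0% = vehicle wells and 100% = reference activator wells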
HSF1 activator = increases HSF-1 driven luciferase reporter signal; actives 1.7% (n = 300,000); activation, % at 9 µM; NIH3T3-HGL HSF-1 luciferase reporter, MG132, 8 h; 100% = twice DMSO control signal;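 active = mean replicate activation of at least 50% with a set share of replicates each reaching 50%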;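 also: 0% = median of the neutral control wells and 100% = twice that signal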
* = called active by the depositor.

`C[C@H]1CCCCO[C@H](CN(C)S(=O)(=O)c2ccccc2)[C@@H](C)CN([C@@H](C)CO)C(=O)c2cc(NS(=O)(=O)c3ccc(F)cc3)ccc2O1` gave esBAF inh 6.
Cc1nc2ccccn2c1C(=O)/C=C/c1ccc(F)cc1 was read as HSF1 inh 175, esBAF inh 100*, MITF TRPM1 HTS -10, SMARCA2 act 3 and HSF1 activator 200*.
COc1ccc(-c2cc(C(F)(F)F)nc(S(C)(=O)=O)n2)cc1 was read as HSF1 inh 262, esBAF inh -30, SMARCA2 act -10 and HSF1 activator 321*.
COc1ccc(Cl)cc1-c1nc(-c2ccc(Br)o2)no1 was read as HSF1 inh 0, esBAF inh 51*, Wnt bcat act 6, SMARCA2 act -3 and HSF1 activator -1.
CC(C)(C)Cc1nnc(NC(=O)CSc2ccccc2)s1 was read as HSF1 inh 23, esBAF inh 72*, Wnt bcat act 17, SMARCA2 act -1 and HSF1 activator 26.
Screening Cc1cccc(NC(=O)CCCN2C(=O)c3cccc4cccc(c34)C2=O)c1 returned HSF1 inh 2, MITF TRPM1 HTS -2, SMARCA2 act -2 and HSF1 activator 0.
`COCC(=O)Nc1ccc2c(c1)C(=O)N(C)[C@@H]1CC[C@H](CC(=O)O)O[C@@H]1CO2` gave esBAF inh -1.
Cc1ccc(NC(=O)c2nnn(CC(=O)Nc3ccc4c(c3)OCO4)c2N)cc1C was read as HSF1 inh 13, esBAF inh 18, Wnt bcat act 2, MITF TRPM1 HTS 6, SMARCA2 act -1 and HSF1 activator 15.
`Cc1oc(C(=O)O)cc1COc1ccccc1Cl` gave HSF1 inh 8, esBAF inh -3, Wnt bcat act 59*, MITF TRPM1 HTS -10, SMARCA2 act 4 and HSF1 activator 18.
O=C(CC1CC1)Nc1ccc2c(c1)[C@H]1C[C@H](CC(=O)NC3CCCCC3)O[C@@H](CO)[C@H]1O2 was read as esBAF inh 1.
For O=C(Nc1nc2cc3c(cc2s1)OCCO3)c1cccs1 the results were HSF1 inh -19, esBAF inh -57, Wnt bcat act 32*, MITF TRPM1 HTS -15, SMARCA2 act -3 and HSF1 activator -11.
Screening O=C(Nc1ccccc1)NC1CCCCC1 returned HSF1 inh 9, esBAF inh 46*, MITF TRPM1 HTS 26, SMARCA2 act 0 and HSF1 activator 11.
Cc1ccc(C(=O)O/N=C(\N)c2cccc([N+](=O)[O-])c2)cc1 was read as HSF1 inh 15, esBAF inh 40, Wnt bcat act -2, MITF TRPM1 HTS 94*, SMARCA2 act 4 and HSF1 activator 26.
Cc1ccc2oc(C(=O)Nc3nnc(CC(C)C)s3)c(C)c2c1 was read as HSF1 inh 3, Wnt bcat act 0, MITF TRPM1 HTS 26, SMARCA2 act -1 and HSF1 activator -3.
Screening Cc1ccc(NC(=O)c2cc(-n3cnnc3)ccc2Cl)cc1 returned HSF1 inh -10, esBAF inh 3, MITF TRPM1 HTS -5, SMARCA2 act 3 and HSF1 activator 1.
CC=Cc1ccc2n(c1=O)C[C@@H]1[C@@H](CO)[C@H](C(=O)NCC(F)(F)F)[C@H]2N1C(=O)C1CCCCC1 (mixture of isomers) was read as esBAF inh 4.
CC(C)NC(=O)N[C@@H]1CC[C@@H](CCNS(=O)(=O)c2ccc(F)cc2)O[C@H]1CO was read as esBAF inh -1.
For COc1cccc(NC(=O)Nc2ccc3c(c2)C(=O)N(C)[C@H]2CC[C@H](CC(=O)NCCc4ccccc4)O[C@H]2CO3)c1 the results were esBAF inh 3.
Cc1ccc(SCC(=O)c2cc(C)c(O)c(C)c2)cc1 was read as HSF1 inh 3, esBAF inh 38, Wnt bcat act 2, MITF TRPM1 HTS 48, SMARCA2 act -1 and HSF1 activator 32.
`Cc1ccc(NC(=O)COC(=O)C2CC3C=CC2C3)cc1S(=O)(=O)N1CCCCC1` (centres undefined) gave HSF1 inh 33, Wnt bcat act 1, MITF TRPM1 HTS 8, SMARCA2 act -3 and HSF1 activator 63*.
`CCc1cccc2c(C(=O)COC(=O)c3ccc(O)cc3)c[nH]c12` gave HSF1 inh 7, esBAF inh 49*, Wnt bcat act 3, MITF TRPM1 HTS 11, SMARCA2 act -1 and HSF1 activator -9.
Cn1ccnc1Sc1cc(NCCCO)c([N+](=O)[O-])c2nonc12 was read as HSF1 inh -95*, esBAF inh 4, Wnt bcat act -2, MITF TRPM1 HTS 4, SMARCA2 act -1 and HSF1 activator -96.
Screening O=C(Nc1ccc(O)cc1)c1cc2ccccc2c(=O)s1 returned HSF1 inh 6, esBAF inh 49*, Wnt bcat act 0, MITF TRPM1 HTS 100*, SMARCA2 act 3 and HSF1 activator 18.
`C[C@H](CO)N1C[C@H](C)[C@H](CN(C)Cc2ccc(-c3ccccc3)cc2)Oc2c(NC(=O)C3CCOCC3)cccc2C1=O` gave esBAF inh 5.
Screening CCOC(=O)c1ccc(OS(=O)(=O)c2ccccc2)c(OC)c1 returned HSF1 inh 25, Wnt bcat act 54*, MITF TRPM1 HTS inconclusive, SMARCA2 act 6 and HSF1 activator 63*.
`CC(C)NC(=O)Nc1ccc2c(c1)C(=O)N([C@@H](C)CO)C[C@H](C)[C@H](CN(C)S(=O)(=O)c1ccc(F)cc1)OCCCC[C@H](C)O2` gave esBAF inh -3.
For Cc1ccc(C(=O)NCCn2cc(SCC(=O)Nc3nnc(C)s3)c3ccccc32)cc1 the results were HSF1 inh -47, esBAF inh 58*, Wnt bcat act -5, SMARCA2 act -3 and HSF1 activator -53.
`COc1ccc(S(=O)(=O)N(C)C[C@@H]2Oc3c(NC(=O)Nc4cccc5ccccc45)cccc3C(=O)N([C@@H](C)CO)C[C@@H]2C)cc1` gave esBAF inh 8.
For Cc1nc(NC(C)c2ccccc2)sc1C(=O)Nc1ccccc1 (centres undefined) the results were HSF1 inh -87*, esBAF inh 9, MITF TRPM1 HTS 8, SMARCA2 act -3 and HSF1 activator -89.
For c1ccc2oc(SCc3cn4ccsc4n3)nc2c1 the results were HSF1 inh 27, esBAF inh 31, Wnt bcat act 66*, MITF TRPM1 HTS 50, SMARCA2 act -1 and HSF1 activator inconclusive.
C[C@@H]1CN([C@H](C)CO)C(=O)c2cc(NS(=O)(=O)c3ccc(Cl)cc3)ccc2O[C@@H](C)CCCCO[C@@H]1CN(C)S(C)(=O)=O was read as esBAF inh -5.
For COC(=O)c1ccc(NC(=O)Nc2ccc3c(c2)OCO3)cc1 the results were HSF1 inh 11, esBAF inh 31, Wnt bcat act 4, MITF TRPM1 HTS 69, SMARCA2 act 2 and HSF1 activator 17.

Screening results from PubChem.
